# Assay outcomes from PubChem.
# AF4-AF9 inh – inhibitors of AF4 peptide binding to AF9, primary screen, biochemical, AlphaScreen, biotin-AF4 peptide, FLAG-AF9, single point; inhibition, % at 10 µM; Protein AF-9 (Homo sapiens), P42568; AID 651704, 2012; 0.47% of 350,000 active;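 active means every replicate reaching a set inhibition limit, whatever the replicate mean, cut at about 25% in these data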;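 further: 0% = plate neutral control median and 100% = total signal loss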
# Target sequence (P42568 whole entry, looked up): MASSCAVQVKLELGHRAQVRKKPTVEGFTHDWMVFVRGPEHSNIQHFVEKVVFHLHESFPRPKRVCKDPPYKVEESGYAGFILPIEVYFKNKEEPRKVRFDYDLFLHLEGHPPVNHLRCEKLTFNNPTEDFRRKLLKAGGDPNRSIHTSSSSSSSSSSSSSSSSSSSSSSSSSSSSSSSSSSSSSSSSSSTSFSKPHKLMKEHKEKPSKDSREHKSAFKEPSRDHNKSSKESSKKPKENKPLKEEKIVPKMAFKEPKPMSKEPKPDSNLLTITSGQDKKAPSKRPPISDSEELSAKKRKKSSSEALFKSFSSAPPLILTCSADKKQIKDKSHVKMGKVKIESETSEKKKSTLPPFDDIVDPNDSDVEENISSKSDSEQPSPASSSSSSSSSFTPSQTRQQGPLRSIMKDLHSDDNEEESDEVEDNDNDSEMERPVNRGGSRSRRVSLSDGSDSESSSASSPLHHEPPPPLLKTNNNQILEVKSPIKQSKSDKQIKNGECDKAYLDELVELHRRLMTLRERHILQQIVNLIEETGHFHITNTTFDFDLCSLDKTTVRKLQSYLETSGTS
# RAD54 inh – inhibitors of human RAD54 branch migration, primary screen, biochemical, fluorescence, single point; RAD54 Holliday junction branch migration, FAM/BHQ fluorescence; inhibition, % at 10.4 µM; 0.14% of 360,000 active; AID 602329, 2012;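 active means mean normalized replicate activity at least 40 and at least half of replicates scoring 40 or more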;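 further: 0% = median of neutral control wells and 100% = median of positive control wells; inhibitors cause a drop in the FAM fluorescence signal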
# dFosB activator – activators of delta FosB homodimer, primary screen, biochemical, fluorescence polarization, TAMRA-CDK5 oligo, single point; Protein FosB (Mus musculus), P13346; purified delta FosB; percent of positive-control signal above neutral wells; activation, % at 25 µM; 0.99% of 340,000 active;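 active means mean activation above about 17%, with every replicate also reaching it, limit read from the data, passing the limit was not always enough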
# DENV2 CPE rescue – inhibitors of DENV2 cytopathic effect, primary screen, cell-based, plate reader, single concentration; DENV2-infected cells, cytopathic effect rescue; 1.7% of 350,000 active; AID 651640, 2012; CPE inhibition, % at 9.99 µM; in the data active means CPE inhibition above about 20%, passing the limit was not always enough; tested in BHK-21 cells;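 further: 0% = median of neutral control wells and 100% = median of positive control wells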
# RAD52 inh – RAD52 DNA annealing inhibitors, primary screen, biochemical, FRET, single point, set 2. 0.46% of 360,000 active. DNA repair protein RAD52 homolog (Homo sapiens), P43351. recombinant RAD52 DNA annealing, FRET fluorescence. AID 651710, 2012. inhibition, % at 18.7 µM;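 active means every replicate showing at least 50% inhibition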
# GSIS activator – GLuc luminescence reporter in INS-1E cells, primary screen for activators of glucose-dependent secretion of insulin; INS-1E GLuc reporter insulin secretion, 2-3 h; 0.61% of 370,000 active; activation, % at 16.6 µM; AID 743287, 2014;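 active means lowest replicate activation of at least 40%, so every replicate reaches that level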;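 further: 0% = median of neutral control wells and 100% = median of IBMX positive control wells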
# * marks the source's active call; other numbers are inactive results; ? = inconclusive; · = not tested or not shown. Shown are actives, neighbours in structure and some others; about 3.1% of the full set was active somewhere.
SMILES,AF4-AF9 inh,RAD54 inh,dFosB activator,DENV2 CPE rescue,RAD52 inh,GSIS activator
CCCNC(=O)OC1CC2CC1[C@H]1CCCCN1C2=O (stereo partly drawn),-1.5,·,·,29.3*,-4.3,8.6
OC[C@@H]1[C@@H](c2ccccc2)C2(CN(CC3CC3)C2)N1Cc1ccc(F)cc1,4.6,·,·,23.4*,6.4,-16.9
CCc1ccc2nc(NC(=O)Cn3cnc4ccccc4c3=O)sc2c1,3.5,-17.7,154.4*,2.2,-18.6,-1.8
CCCC(=O)Nc1ccc2c(c1)C(=O)N(C)[C@@H]1CC[C@H](CC(=O)NCCc3ccccc3)O[C@H]1CO2,-2.0,3.3,·,?,-7.7,-6.8
O=c1c(C=Nc2ccc(Oc3ccccc3)cc2)c[nH]n1-c1cccc(Cl)n1,·,9.6,-6.6,·,·,106.6*
O=C1[C@H](Cc2ccccc2)NCC=CC[C@H](c2ccc(Cl)cc2)N1Cc1ccccc1,4.1,-4.2,-3.0,24.8*,-45.9,-9.6
CCNc1nc(NCC)nc(NC(N)=S)n1,-2.8,-8.7,-3.4,3.8,-9.9,-10.0
CCOC(=O)Nc1ccc2c(c1)N(C(=O)CCN1CCN(C)CC1)c1ccccc1S2,·,-0.1,-0.8,·,·,·
O=C(Nc1ccccc1F)N[C@H]1CC[C@H](CCNC(=O)C2CCCC2)O[C@H]1CO,-1.8,-5.1,·,11.2,-9.4,12.5
COc1ccc(NC(=O)Nc2ccc3c(c2)C(=O)N([C@@H](C)CO)C[C@@H](C)[C@H](CN(C)S(=O)(=O)c2ccc(Cl)cc2)OCCCC[C@@H](C)O3)cc1,4.6,2.5,·,36.0*,23.1,16.7
C#CCOCCOCCOCCNc1nc(N2CCN(C(=O)[C@H](CCCCN)n3cc(CN)nn3)CC2)nc(N2CCN(C(=O)[C@H](CCCCN)n3cc(CN)nn3)CC2)n1,56.7*,-19.2,15.6,-13.9,60.6*,4.6
O=C(CN1CCOCC1)NCC[C@H]1CC[C@@H](NS(=O)(=O)c2ccc(Cl)cc2)[C@@H](CO)O1,1.6,4.6,·,7.2,-0.3,-7.5
Cc1ccc(S(=O)(=O)N(C)C[C@@H]2Oc3c(NC(=O)c4ccncc4)cccc3C(=O)N([C@@H](C)CO)C[C@H]2C)cc1,-2.3,2.2,·,7.4,-12.4,3.2
CCOc1ccc(C(=O)Nc2ccc(-c3nc4ccccc4[nH]3)cc2)cc1[N+](=O)[O-],·,·,-5.3,·,·,101.5*
O=C(c1cccnc1)N(Cc1ccccc1)c1ccccc1,4.8,-8.6,-2.3,·,-10.9,117.3*
O=c1c(O)c(-c2ccc(O)cc2)oc2cc(O)cc(O)c12,-6.8,1.3,6.4,-1.3,4.3,10.8
CSc1nc2c(=S)[nH]c(=S)[nH]c2s1,-2.7,·,·,87.3*,-3.7,-1.8
CCOc1ccc(NC(=O)[C@@H](NC(=O)OCc2ccccc2)[C@@H](C)CC)cc1,·,·,-5.1,·,·,49.3*
O=C(C[C@@H]1C=C[C@H](NC(=O)c2ccc(F)cc2)[C@H](CO)O1)NCCc1ccccc1,-2.0,-3.8,·,-0.6,5.4,-3.7
COc1ccc2ccccc2c1-c1c(OC)ccc2ccccc12,-1.6,-10.2,·,25.8*,3.2,·
CC1CCN(S(=O)(=O)c2ccc(C(=O)Nc3nnc(-c4ccco4)o3)cc2)CC1,5.2,-1.8,-4.7,89.6*,-18.7,3.3
C[C@@H]1CN([C@H](C)CO)S(=O)(=O)c2ccc(-c3cccnc3)cc2O[C@H]1CN(C)Cc1cncnc1,7.3,2.8,·,-4.9,-1.7,10.5
C[C@H]1CCCCO[C@@H](CN(C)Cc2ccccc2)[C@@H](C)CN([C@@H](C)CO)C(=O)c2cc(NC(=O)Nc3ccc4c(c3)OCO4)ccc2O1,19.0,3.3,·,-2.2,-6.8,-27.8
C#CCOCCOCCOCCNc1nc(N2CCN(C(=O)CCCCCCCCCCNC(=O)Cn3cc(CCCCCN)nn3)CC2)nc(N2CCN(C(=O)CCCCCCCCCCNC(=O)Cn3cc(C[C@@H](C)O)nn3)CC2)n1,·,-0.3,?,·,52.1*,-17.4
COC(=O)[C@@H]1[C@H]2C[C@H]3c4[nH]c5ccccc5c4CCN3C[C@@H]2CC[C@@H]1O,-0.8,1.2,-3.9,2.2,3.0,27.4
SMILES,AF4-AF9 inh,RAD54 inh,dFosB activator,DENV2 CPE rescue,RAD52 inh,GSIS activator
CCCC(=O)N1CCC2(CC1)CN(C(=O)C1CC1)[C@H](CO)c1[nH]c3cc(OC)ccc3c12,-1.1,·,·,33.9*,0.4,-2.8
Cc1ccc2c(c1)C=CC(C#N)N2C(=O)c1ccccc1 (stereo not drawn),1.2,·,-6.1,-1.5,-15.0,49.9*
CS(=O)(=O)N1[C@@H]2CN(CC3CC3)C[C@H]1C2c1ccc(Br)cc1 (stereo partly drawn),·,·,·,·,·,11.1
CO[C@@H]1CN(C)C(=O)c2cc(NS(=O)(=O)c3ccccc3)ccc2OC[C@@H](C)NC[C@@H]1C,-2.4,4.2,·,29.2*,-16.3,-6.1
C[C@@H]1CN([C@@H](C)CO)C(=O)Cc2cc(NS(=O)(=O)c3ccc(Cl)cc3)ccc2O[C@H]1CN(C)S(=O)(=O)c1cccs1,0.7,-5.6,·,-4.4,-10.4,-7.6
COc1ccc(S(=O)(=O)N(C)C[C@H]2Oc3ccc(NS(=O)(=O)c4ccccc4)cc3C(=O)N([C@H](C)CO)C[C@H]2C)cc1,·,-2.0,·,·,·,-2.5
Cc1noc(C)c1S(=O)(=O)N(C)C[C@H]1Oc2ccc(NC(=O)Nc3ccccc3)cc2C(=O)N([C@H](C)CO)C[C@@H]1C,·,·,·,·,·,-27.7
COc1ccc2c3c([nH]c2c1)[C@@H](CO)N(C(=O)C1CC1)CC31CN(C(=O)NC(C)C)C1,0.9,·,·,2.8,2.7,9.9
CC1Oc2ccccc2N(CC(=O)N2CCCCC2)C1=O (stereo not drawn),30.4*,-1.9,-0.6,-3.5,0.1,20.9
CCO[C@H]1OC(C(=O)NC2CC2)=C[C@@H](C2CCCCC2)[C@@H]1CCCO,-3.0,-4.1,-9.0,23.0*,12.5,-10.4
CNC(=O)C[C@H]1CC[C@H]2[C@@H](COc3ccc(NC(=O)c4ccc5c(c4)OCO5)cc3C(=O)N2C)O1,·,3.9,·,-0.3,·,5.6
C[C@@H]1CN([C@@H](C)CO)C(=O)Cc2cc(NC(=O)Nc3ccc4c(c3)OCO4)ccc2O[C@@H]1CN(C)Cc1ccc(C(=O)O)cc1,-0.2,-3.0,·,-14.6,-4.6,20.0
CCOc1nc(NC(=O)NS(=O)(=O)Oc2ccccc2Cl)nc(-c2ccccc2)n1,·,7.4,-5.6,·,·,59.9*
Cc1ccc(NC(=O)Nc2ccc(Cl)cc2)c(Br)c1,·,·,2.5,·,·,-3.4
Cc1noc(C)c1NC(=O)Nc1ccc2c(c1)C(=O)N([C@@H](C)CO)C[C@@H](C)[C@H](CN(C)S(=O)(=O)c1ccc(Cl)cc1)O2,3.2,17.2,·,28.2*,7.1,7.0
CCCC(=O)N1CC2(C1)CN(C(=O)CC1CC1)[C@H](CO)c1c2c2ccc(OC)cc2n1C,-1.6,·,·,-5.1,·,-7.0
